Bioassay records: PubChem BioAssay, The Scripps Research Institute Molecular Screening Center
Shown are actives, neighbours in structure and some others; about 4.1% of the full set was active somewhere.
DAX1 inh-1 – DAX1 (NR0B1) inhibitors on StAR promoter, primary screen, cell-based, luminescence, SF-1 (NR5A1), full-length DAX-1 | AID 652010, 2013 | HEK293T StAR-luciferase reporter, SF-1/DAX-1 repression relief | 370,000 compounds, 1.1% hits | inhibition, % at 6.8 µM;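 active = inhibition above the mean over all tested compounds plus 3 SD, cut at about 3.6% in these data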;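 also: 0% = DAX-1 cells with DMSO and 100% = cells lacking DAX-1 with DMSO; higher inhibition means more luminescence from relief of DAX-1 repression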
DAX1 inh-2 – DAX1 (NR0B1) inhibitors, primary screen, cell-based, HEK293, Gal4-DAX1, luciferase luminescence; Nuclear receptor subfamily 0 group B member 1 (Homo sapiens), P51843; HEK293 Gal4-DAX1 luciferase reporter; inhibition, % at 6.75 µM; 340,000 compounds, 0.99% hits;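 active = inhibition above the mean over all tested compounds plus 3 SD, cut at about 4.2% in these data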;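 also: 0% = DAX1-transfected cells with DMSO and 100% = empty-vector control cells with DMSO; inhibition shows as a rise in luminescence from relieved DAX1 repression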
ssDAF12 agonist – S. stercoralis DAF-12 nuclear receptor activators, primary screen, cell-based, luminescence, HEK293, GRIP1 co-expression, lit1-tk-luc | Nuclear hormone receptor DAF-12 (Strongyloides stercoralis) | HEK293 ssDAF-12/GRIP1 lit1-tk-luc reporter; % of 3 µM dafachronic acid response | activation, % at 6.8 µM | 370,000 compounds, 1% hits;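 active = activation above the mean over all tested compounds plus 3 SD, cut at about 0.9% in these data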;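 also: 0% = DMSO-only wells and 100% = 3 µM delta7-dafachronic acid wells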
hcDAF12 agonist – H. contortus DAF-12 nuclear receptor activators, primary screen, cell-based, luminescence, HEK293, lit1-tk-luc reporter; HEK293 hcDAF-12 lit1-tk-luc reporter; 0% DMSO, 100% Δ7-dafachronic acid; 370,000 compounds, 1.4% hits; activation, % at 6.8 µM; AID 652067, 2013;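 active = activation above the mean of all tested compounds plus 3 SD, cut at about 5.5% in these data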;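 also: 100% = response to 3 µM Δ7-dafachronic acid high control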
hgDAF-12 ag – H. glycines DAF-12 receptor agonists, primary screen, cell-based, luminescence, HEK293, GAL4 fusion, UAS-luciferase | activation, % at 6.8 µM | Nuclear hormone receptor DAF-12 (Heterodera glycines), GAL4 fusion | AID 687014, 2013 | HEK293 GAL4-hgDAF12 UAS-luciferase reporter, agonist luminescence; normalized to butyrate control | 370,000 compounds, 1.8% hits;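 active = activation above a cutoff set at the mean of all screened compounds plus 3 SD, cut at about 10% in these data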;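 also: 0% = DMSO wells and 100% = sodium butyrate wells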
hgDAF12 ag – H. glycines DAF-12 receptor agonists, confirmation, cell-based, luminescence, HEK293, GAL4-LBD fusion. shares compounds with hgDAF-12 ag. HEK293 GAL4-hgDAF12 luciferase reporter, agonist mode; percent of butyrate response. activation, % at 6.8 µM. 3,300 compounds, 80% hits. AID 743050, 2013;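 active = mean activation over triplicate wells above the hit cutoff derived from the earlier primary screen, cut at about 11% in these data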;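 also: 0% = DMSO low control and 100% = 2 mM sodium butyrate high control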
LXRb DAF12 ctr – LXR agonists, Gal4 luciferase reporter, confirmation, counter-screen for hgDAF-12 agonist project, cell-based, luminescence, HEK293, H. glycines campaign; shares compounds with hgDAF-12 ag; 24 h; activation, % at 6.8 µM; 3,300 tested, under 10 active;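 active = mean activation of the triplicate above a set limit carried over from the primary screen, none filed active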
Target sequence (P55055 whole entry, looked up, the tested form may be a part): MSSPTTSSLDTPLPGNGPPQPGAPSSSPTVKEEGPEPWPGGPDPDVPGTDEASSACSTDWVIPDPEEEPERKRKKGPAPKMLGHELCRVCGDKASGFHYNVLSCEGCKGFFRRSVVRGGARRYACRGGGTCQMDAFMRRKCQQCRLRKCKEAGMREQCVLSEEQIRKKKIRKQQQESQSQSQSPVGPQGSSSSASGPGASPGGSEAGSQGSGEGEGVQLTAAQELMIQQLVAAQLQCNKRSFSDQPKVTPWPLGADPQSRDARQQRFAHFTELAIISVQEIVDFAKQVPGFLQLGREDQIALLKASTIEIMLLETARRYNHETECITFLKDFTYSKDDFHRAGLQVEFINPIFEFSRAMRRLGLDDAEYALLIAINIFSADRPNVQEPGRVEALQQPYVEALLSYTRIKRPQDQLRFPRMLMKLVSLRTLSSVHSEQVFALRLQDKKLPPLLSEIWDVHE
Starred values were filed as active, the others as inactive; · = not tested or not shown.

SMILES	DAX1 inh-1	DAX1 inh-2	ssDAF12 agonist	hcDAF12 agonist	hgDAF-12 ag	hgDAF12 ag	LXRb DAF12 ctr
Cc1ccc2c(c1)oc(=O)n2CC(=O)c1ccccc1	0	-1	-2	-1	0	·	·
Cc1nc2ccc(S(=O)(=O)Nc3cc(-c4nc5cccnc5s4)ccc3C)cc2s1	3	1	0	5	17*	10	0
CC(OC(=O)c1cccc(S(=O)(=O)N2CCOCC2)c1)C(=O)NC1CCCCC1C (centres undefined)	0	0	-1	0	18*	0	0
O=C(CC1CCCCC1)Nc1nc2ccccc2s1	2	3	-1	4	14*	17*	1
Cc1ccc(C)n1-c1nccc(-c2cccs2)n1	0	2	0	5	1	·	·
COc1ccc(-c2noc(C3CCCN(C(=O)NC4CCC(C)CC4)C3)n2)cc1 (centres undefined)	4	·	-1	0	14*	2	0
CCOc1ccc(Nc2nc(NCC3CCCO3)c3ccccc3n2)cc1 (centres undefined)	-2	-1	-2	-3	-8	·	·
COc1ccc(C2N=C(c3ccccc3)NO2)cc1OC (centres undefined)	2	5.9*	1	6.1*	14*	12*	1
Cc1ccc(Nc2ncccc2C(N)=O)cc1[N+](=O)[O-]	2	3	0	3	16*	14*	1
Cc1cc(=O)oc2cc(OCC(=O)Nc3nccs3)ccc12	2	1	0	5	20*	18*	1
CCOc1ccc2nc(NC(=S)NCc3ccccc3)sc2c1	0	0	-1	0	0	·	·
Cn1c(SCc2ccccc2Cl)nc2ccccc21	3	3	0	2	14*	15*	1
O=C(Nc1ccc2c(c1)OCCO2)c1ccccc1	·	0	·	·	·	·	·
O=[N+]([O-])c1ccc(Oc2ccc(S(=O)(=O)N3CCOCC3)cc2)cc1	-1	-2	-1	-1	-4	·	·
COc1cccc(-c2noc(-c3cccnc3)n2)c1	3	4.2*	0	2	14*	15*	1
CC(=O)Nc1ccc(C(=O)CN2C(=O)NC3(CCCc4ccccc43)C2=O)c(F)c1 (centres undefined)	0	1	-1	-1	-2	·	·
CC1CCc2nc3sc4c(c3c(N)c2C1)CCCC4 (centres undefined)	3	-1	0	-1	14*	11*	0
COc1ccc(/C=N/Nc2ccc([N+](=O)[O-])cc2)cc1O	2	7.8*	0	3	17*	17*	1
COC(=O)[C@]12C[C@H](CC(=O)NCc3cccc(C(F)(F)F)c3)C(=O)N(CCc3ccc(OC)c(OC)c3)C1=C[C@H](C1CCCC1)O[C@@H]2C	-2	·	-1	-2	-1	·	·
CN(C)c1ccc(/C=N\NC(=O)c2cccc(S(=O)(=O)N(C)C)c2)cc1	-1	·	-2	0	4	·	·
COc1ccc(NC(=O)C2(C)Cc3c(-c4cccc(NC(C)=O)c4)ccnc3O2)cn1 (centres undefined)	-1	·	-1	1	-4	·	·
O=C(O)C1C2CCC(O2)C1C(=O)Nc1ccc(F)cc1 (centres undefined)	0	-1	-1	1	0	·	·
CCNC(=O)C1(C)CCN(C(=O)c2ccc(C(F)(F)F)cc2)C1 (centres undefined)	0	·	-1	-1	0	·	·
O=C(CNC(=O)c1ccccc1)OC1CCCCC1	3	2	-1	3	16*	18*	1
CN(C)c1ccc(NC(=O)/C=C/c2ccccc2Cl)cc1	2	0	-1	4	18*	14*	1
SMILES	DAX1 inh-1	DAX1 inh-2	ssDAF12 agonist	hcDAF12 agonist	hgDAF-12 ag	hgDAF12 ag	LXRb DAF12 ctr
CCOC(=O)CSc1nc2cc3c(cc2cc1C#N)OCCO3	3	12*	0	4	17*	12*	1
CCCCN1C[C@@H]2CSCCS(=O)(=O)N2C1=O	-1	·	-1	0	0	·	·
COC(=O)[C@@H]1[C@H](O[Si](C)(C)C(C)(C)C)[C@H]2O[C@H]2C[C@H]1S(=O)(=O)c1ccccc1	·	·	-2	-1	-3	·	·
CN1N=C(/C=C/c2ccccc2)CCC1=O	2	1	-1	1	3	·	·
O=C(NC1=NCCS1)c1ccc(Br)s1	3.8*	3	0	6.0*	14*	13*	1
COc1ccc(C)cc1NC(=O)CSc1nnc(-c2ccc(Br)cc2)o1	0	-1	0	-1	0	·	·
O=C(c1cccs1)n1nc(-c2ccccc2)nc1NCc1ccco1	0	0	-1	-2	-3	·	·
C=CCNc1nc(NCc2ccc(N(C)C)cc2)c2sc(-c3ccccc3)cc2n1	4.5*	·	0	2	15*	10	0
O=c1c2cc3cccnc3nc2ncn1Cc1cccs1	1	·	-1	2	0	·	·
O=C(NCCc1ccccc1)c1cccc(NC(=O)C2CC2)c1	3	2	0	4	17*	13*	0
O/N=C/c1ccc(OCc2ccccc2)c(Br)c1	1	1	0	3	16*	22*	1
Cc1cc(-c2nc3cccnc3s2)ccc1NS(=O)(=O)c1cccs1	4.4*	1	1	6.5*	14*	13*	0
O=C(c1ccccc1)c1cnc(-c2ccccc2)s1	3	9.3*	0	3	16*	18*	1
C/C(CCc1ccccc1)=N\NC(=O)c1ccccc1	2	1	0	1	14*	3	0
COc1ccc(C(=S)Nc2ccc(N(C)C)cc2)cc1	4.0*	1	1	6	15*	15*	1
Cc1ccc2c(Cl)c(C(=O)Nc3cccnc3)sc2c1	3	3	-1	2	20*	18*	1
